Data published in PubChem BioAssay (Tox21).
Results filed as inconclusive are left out. A call without a number means that no potency is given here. Active and inactive are the calls of the source. The call rests on the fitted dose curve.

Experiment: p53 small molecule agonists, cell-based qHTS assay with human liver microsomes: qHTS cell viability counter screen (AID 1963579); further: nearly all actives have a fitted effect of over 45% in size
Procedure, shortened: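 In this multiplexed counter screen, the reporter plates were subsequently treated with CellTiter-Glo so that cell viability, reflected by luminescence, could be recorded for p53RE-bla cells dosed 16 h with compounds under microsomal activation (HLM and NADPH).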
Potency means the concentration at half of the fitted maximal effect.

For CCc1nn(C2CCCCC2)c2cc(C3(C#N)CCC(C(=O)O)CC3)ccc12 (configuration not stated), the Potency was “inactive”.

For CN(C)C(=O)C1(N2CCCCC2)CCN(CC[C@@]2(c3ccc(Cl)c(Cl)c3)CN(C(=O)c3ccccc3)CCO2)CC1, the Potency was “inactive”.

In the case of Cc1ccc(OC(=O)c2ccccc2O)cc1, the Potency is reported as “inactive”.

With CCCCCCCCCCCCCC[n+]1ccccc1 the Potency was 32.4 µM (active).

For OC1(c2ccc(Cl)c(C(F)(F)F)c2)CCN(CCCC(c2ccc(F)cc2)c2ccc(F)cc2)CC1, the Potency was “inactive”.

In the case of O=c1cc(-c2ccccc2)oc2ccc3ccccc3c12, the Potency is reported as “inactive”.

With NC(=O)c1ccccc1[N+](=O)[O-] the Potency was “inactive”.

In the case of CC(=O)O[C@@H]1CC2CCC1(C)C2(C)C (some centres not stated), the Potency is reported as “inactive”.

In the case of CCCCCCCCCCCCN(CCO)CCO, the Potency is reported as 45.6 µM (active).

With Cc1ccccc1C(=O)Nc1ccc(C(=O)N2CCCC(N(C)C)c3ccccc32)cc1 (configuration not stated) the Potency was “inactive”.

For COc1ccccc1NC(=O)c1cc2ccccc2cc1O, the Potency was “inactive”.

In the case of CCCCCCCCCCCC(=O)Cl, the Potency is reported as “inactive”.
